TDP1 cell noCPT – qHTS for Inhibitors of human tyrosyl-DNA phosphodiesterase 1 (TDP1): qHTS in cells in absence of CPT; actives 15% (n = 420,000); Potency, µM (doses to about 46.2 µM), without a hit: at the highest dose activity change, negative = growth inhibition, hits mostly inhibitors; DT40 Tdp1-/- hTDP1 cells, no CPT, ATP luminescence, 48 h; also: potency is read from the fitted curve at half-maximal effect; nearly all actives have a fitted effect of over 55% in size
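Growth kinetics read by CellTiter-Glo luminescence after ≥48 hr at 37 °C. Cells: DT40 Tdp1-/- stably carrying human TDP1, 400 per well, compound exposure in the absence of CPT (DMSO vehicle).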
HT1080 IDH1KD tx – kills HT-1080 cells with IDH1 knockdown; HT-1080 IDH1 knockdown viability, ATP luminescence, 48 h; Potency, µM (highest dose often 46.1 µM), inactives show at the top dose activity, negative = toxicity, usual class: cytotoxic; actives 2% (n = 360,000); AID 686971;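 also: potency is read from the fitted curve at half-maximal effect; 0% = DMSO wells and -100% = cell-free medium wells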
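Assay cells: HT-1080 with IDH1 knockdown, 750 per well, RPMI/5% FBS. Exposure: 48 h at 37 °C following 2 h pre-incubation. Read: CellTiter-Glo luminescence; fitted concentration-response, curve class assigned.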
IL-1B inflam inh – blocks inflammasome-driven IL-1 beta release. THP-1 LPS/ATP IL-1B secretion, AlphaLISA, 16 h; stronger effect = lower value. activity change, % at 57.5 µM. actives 4.7% (n = 360,000); in the data active = activity change below about -50%; inconclusive = mostly about -30% to -49%
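THP-1 cells pretreated 1 hr with compounds (up to 57.5 uM final), then stimulated with LPS (250 ng/mL final) plus ATP (1.25 mM final); secreted IL-1B measured by AlphaLISA after 16 hr, decreased signal indicating inhibition.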
DT40 TDP1 CPT – growth inhibition of DT40 Tdp1-/-;hTDP1 cells with camptothecin (screen for TDP1 inhibitors) | Potency, µM (doses to about 46.2 µM), inactives show top-dose activity change, negative = growth inhibition, usual class: inhibitors | chicken DT40 Tdp1-/-;hTDP1 cells + 20 nM CPT, ATP luminescence, 48 h | actives 12% (n = 420,000); also: potency is read from the fitted curve at half-maximal effect; nearly all actives have a fitted effect of over 55% in size
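Chicken DT40 Tdp1-/- cells complemented with human TDP1, 400 cells/well, exposed to compounds plus 20 nM camptothecin for at least 48 h at 37 C; viability read as ATP content by CellTiter-Glo luminescence.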
HT1080-NT tox – kills 2HG-producing HT-1080-NT fibrosarcoma cells | HT-1080-NT fibrosarcoma viability, CellTiter-Glo ATP luminescence, 48 h | Potency, µM (series often up to 46.1 µM), without a hit: at the top dose activity, negative = less viability, hits mostly cytotoxic | actives 1.6% (n = 360,000);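 also: NT is the 2HG producing partner of a matched IDH1 knockdown line; potency is read from the fitted curve at half-maximal effect; 0% = DMSO-treated cells and -100% = media-only wells without cells; nearly all actives have a fitted effect of over 55% in size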
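HT-1080-NT; 750 cells/well; 5% FBS RPMI; 48 h compound, 37 degrees C; CellTiter-Glo luminescence; curve fitting and curve-class assignment.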
ELG1 DNA repair – inhibitors of ELG1-dependent DNA repair in HEK293T cells; HEK293T ELG1-luciferase reporter, luminescence, 16 h; DNA damage induced by 5-fluorouridine; Potency, µM (doses to about 46.1 µM), inactives show at the top dose activity change, negative = inhibition, actives largely listed as inhibitors; actives 2.3% (n = 330,000); also: potency is read from the fitted curve at half-maximal effect; nearly all actives have a fitted effect of over 55% in size
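Overnight (16 hr) co-exposure of 2,000 cells/well to 5-fluorouridine and compound at 37 °C preceded detection. Luciferase was quantified via ONE-Glo luminescence; loss of signal denotes inhibition.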
* marks the source's active call; other numbers are inactive results; ? = inconclusive; . = not tested or not shown; [ ] = dose if it differs, or a comment. A selection: hits, their analogues and other compounds. The true share with any hit is near 19%. Unless noted, calls follow the shape of the dose curve; as a rule, active = well fitted curve in the direction sought with a large enough effect; inconclusive = small, poorly fitted or top-dose-only effect, or another doubt; inactive = no such curve, though single readings can be large; an effect the other way counts as inactive or inconclusive. Unless noted, % is scaled to controls: 0 for no effect and ±100 for the full control effect.

SMILES	TDP1 cell noCPT	HT1080 IDH1KD tx	IL-1B inflam inh	DT40 TDP1 CPT	HT1080-NT tox	ELG1 DNA repair
O=C(COc1ccc(Cl)cc1Cl)N(c1ccccn1)C1CCCCC1	?	-9%	-17	26µM*	-12%	?
CCCOc1ccccc1NC(=O)CC1Nc2ccccc2NC1=O (stereo unspecified)	-18%	?	-9	-9%	-2%[9.24 µM]	?
CCCCCCC1CC(=CN(C)C)C(=O)O1 (stereo unspecified)	16µM*	-30%	9	?	?	.
Cc1ccc(NC(=O)c2cc(S(=O)(=O)N3CCCCC3)ccc2N2CCOCC2)cc1F	-27%	-2%	-20	-2%	-7%	?
Cc1cccc(/C=C(\C(=O)O)c2ccc(S(=O)(=O)N3CCCC3)s2)c1	-1%	-8%	19	-16%	0%	3%
CN(C)CCCNc1c2c(nc3ccccc13)CCC2	15µM*	-19%	-69*	?	-29%	-3%
COc1ccc(C)cc1NC(=O)c1ccc2c(c1)N(Cc1cccc(Cl)c1)C(=O)c1ccccc1S2=O (stereo unspecified)	-9%	.	.	-10%	.	.
CC(C)Oc1ccccc1C1C=C(C(=O)O)Nc2ncnn21 (stereo unspecified)	-2%	.	.	4%	.	.
O=C(COC(=O)Cc1c[nH]c2ccccc12)Nc1cc(S(=O)(=O)N2CCOCC2)ccc1Cl	?	0%	23	-7%	0%	2%
CCC(CO)N=CC1=C(O)CC(c2ccccc2)CC1=O (stereo unspecified)	-2%	16%	-3	21%	5%	-2%
Cc1ccc(C(=O)Oc2ccc(Cl)c3cccnc23)cc1[N+](=O)[O-]	21µM*	-20%	-16	?	-1%	?
CCN(CC)S(=O)(=O)c1cc(NC(=O)c2ccc(-n3cncn3)c([N+](=O)[O-])c2)ccc1C	23µM*	-19%	-23	?	-16%	?
O=C(Cc1ccccc1[N+](=O)[O-])OCC(=O)c1c[nH]c2ccccc12	-8%	11%	-1	-1%	-1%	?
CCc1nnc(N2CCN(c3ncnc4c3oc3ccccc34)CC2)s1	18µM*	?	?	18µM*	-24%	?
O=C(NC(CO)Cc1ccc([N+](=O)[O-])cc1)C(Cl)Cl (stereo unspecified)	9.2µM*	-2%	14	16µM*	-1%	1%
Cc1nc(-c2ccc(F)cc2)sc1CCNC(=O)c1ccccc1	23µM*	.	.	15µM*	.	.
C#Cc1ccc(NC(=O)C2(C)CCN2C(=O)C/C=C/c2ccccc2)cc1 (stereo unspecified)	9.2µM*	?	-10	16µM*	?	.
S=C1NC(c2ccccc2)=CC(c2ccccc2)N1 (stereo unspecified)	29µM*	-5%	-12	?	3%	-11%
COc1ccc(C(=O)Nc2sc(C)c(-c3ccccc3)c2C#N)cc1OC	21µM*	?	-19	?	-14%	26µM*
CCOC(=O)c1c(NC(=O)c2ccc(N3C(=O)[C@@H]4[C@H](C3=O)[C@H]3C=C[C@@H]4C3)cc2)sc2c1CCCC2	23µM*	0%	27	-85%	4%	?
O=C(c1ccc(NC2=NC3CS(=O)(=O)CC3S2)cc1)N(CCO)Cc1ccccc1 (stereo unspecified)	17%	12%	-23	-1%	19%	3%
CC(=O)Nc1cccc(NC(=O)c2c(-c3ccccc3)c(-c3ccccc3)nn(C)c2=O)c1	-29%	.	.	?	.	.
CCOC(=O)c1c(C)[nH]c(C)c1S(=O)(=O)NCC(=O)Nc1cc(C)ccc1OC	-19%	.	.	?	.	.
CCCCC1CCC(C(=O)N(CCC(C)C)c2c(N)n(CCCC)c(=O)[nH]c2=O)CC1 (stereo unspecified)	?	11%	-16	?	0%	.
Cc1ccc(NC(=O)CN2C(=O)NC(Cc3ccccc3)C2=O)c(Br)c1 (stereo unspecified)	-1%	?	12	-18%	?	-6%
SMILES	TDP1 cell noCPT	HT1080 IDH1KD tx	IL-1B inflam inh	DT40 TDP1 CPT	HT1080-NT tox	ELG1 DNA repair
N#Cc1cccc(C#N)c1Oc1ccc(S(=O)(=O)Nc2ccc(Cl)cc2)cc1	16µM*	-5%	-30	-62%	-5%	?
CC1(C)CC(=O)C=C(c2ccc(COC(=O)c3ccc(-c4ccccc4)cc3)cc2)C1=O	?	12%	15	?	6%	.
COc1ccccc1/C=C/C(=O)NC(=S)NCC1CCCO1 (stereo unspecified)	?	0%	-62*	-28%	3%	?
Cc1sc2c(c1C)c(=O)n(CCc1ccccc1)c(=O)n2Cc1ccc(C(C)(C)C)cc1	-13%	.	.	6%	.	.
CCOC(=O)c1ccc(CN(Cc2ccc(F)cc2)S(=O)(=O)c2cc(C(=O)Nc3cccc(C(F)(F)F)c3)ccc2F)cc1	23µM*	.	.	13µM*	.	.
Clc1cccc(C=NC=Nc2cccc(Cl)c2)c1	-6%	.	.	4%	.	.
Cc1cc(C)c(Cn2c3ccccc3c3cnn(CC(=O)NCc4ccccn4)c(=O)c32)c(C)c1	23µM*	-24%	31	21µM*	-18%	?
O=C(Nc1ccc2oc(-c3cccc4c(Br)cccc34)nc2c1)c1ccc(Br)cc1	-5%	.	.	-11%	.	.
FC(F)(F)c1ccc(N2CCN(c3cc(-c4ccccc4)nc4ncnn34)CC2)nc1	3.3µM*	0%	-61*	3.7µM*	-10%	?
CCOC(=O)Nc1ccc2c(c1)N(C(=O)CCN1CCOCC1)c1ccccc1S2	1%	-9%	-28	?	-11%	-12%
CC(C)(C)n1ncc2c(=O)n(CC(=O)Nc3ccccc3)cnc21	-28%	-3%	-1	-27%	-1%	?
COc1cc(CN2CCCC(C(=O)Nc3cccc(-n4cccn4)c3)C2)ccc1F (stereo unspecified)	26µM*	?	-66*	?	?	-3%
Cc1ccc2nc(-c3ccccc3)cc(C(=O)NNC(=O)c3csc(N4CCOCC4)n3)c2c1	?	-18%	-6	?	-1%	6.5µM*
Cc1cc(N2CCOCC2)nc(SCC(=O)c2ccc(Cl)cc2)n1	?	3%	-16	16µM*	8%	?
CC1(CCC(=O)O)C(=O)CCC2C1CCC1(C)C2CCC1(C)O (stereo unspecified)	1%	2%	-9	0%	3%	.
COc1ccc(N2C(=O)CC(NNc3ncc(Cl)cc3Cl)C2=O)cc1 (stereo unspecified)	15µM*	-9%	18	15µM*	-5%	15%
Cc1cc(C)cc(N(CC(=O)NC2CCCC2)C(=O)CCC(=O)Nc2nc(C)cs2)c1	-21%	-3%	-10	-26%	-8%	13%

Screens as filed in PubChem.
